# Test results reported in PubChem BioAssay.
# Activity calls are given as the source filed them. The rule behind the calls is not given here.
# Test system: Aerobactin synthetase IucA (Klebsiella pneumoniae, hypervirulent)
# Assay: IucA enzyme inhibition, biochemical, LOPAC library, absorbance readout (AID 1346212);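 note: 100% = no compound wells and 0% = no enzyme wells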
# Settings: IucA enzyme assay, absorbance (OD) readout; active compounds read low;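 tested at 8 µM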
row,Structure (SMILES),remaining activity
1,CCCn1c(=O)c2[nH]c(-c3ccc(S(=O)(=O)O)cc3)nc2n(CCC)c1=O,111% (inactive)
2,O=C(O)C1=CCNCC1,95.2% (inactive)
3,Cc1ccccc1CNc1ncnc2c1ncn2[C@@H]1O[C@H](CO)[C@@H](O)[C@H]1O,122% (inactive)
4,CCCCN1CCC(COC(=O)c2cc(Cl)c(N)c3c2OCCO3)CC1,109% (inactive)
5,Cn1ccnc1,101% (inactive)
6,CC(C)NC[C@H](O)COc1cccc2ccccc12,92.7% (inactive)
7,N=S(=O)(O)Cc1noc2ccccc12,121% (inactive)
8,Cn1ccc2cc(NC(=O)Nc3cccnc3)ccc21,117% (inactive)
9,Cc1nc(N=Nc2ccc(S(=O)(=O)O)cc2S(=O)(=O)O)c(COP(=O)(O)O)c(C=O)c1O,106% (inactive)
10,CC(COc1ccc(/C=C/c2ccccc2)cc1)[N+](C)(C)C (stereo not given),104% (inactive)
11,CCCCCCCCCCCCCCCCCCOC[C@H](COP(=O)([O-])OCC[N+](C)(C)C)OC,119% (inactive)
12,Cc1cc(NC(=O)Nc2ccc3c(ccn3C)c2)sn1,122% (inactive)
13,COC1(C2=NCCN2)COc2ccccc2O1 (stereo not given),105% (inactive)
14,CC(=O)O[C@H]1C[C@@H]2CC[C@@H]3[C@H](CC[C@@]4(C)[C@H]3C[C@H]([N+]3(C)CCCCC3)[C@@H]4OC(C)=O)[C@@]2(C)C[C@@H]1[N+]1(C)CCCCC1,121% (inactive)
15,O=C1NC(=S)S/C1=C/c1cc(Br)ccc1OCc1ccccc1Br,116% (inactive)
16,Cc1nc(N=Nc2cc([N+](=O)[O-])ccc2Cl)c(COP(=O)(O)O)c(C=O)c1O,117% (inactive)
17,OC[C@H]1O[C@@H](n2cnc3c(N[C@H]4CC5CCC4C5)ncnc32)[C@H](O)[C@@H]1O (stereo not given in full),99.3% (inactive)
18,NC(=O)c1ccccc1,109% (inactive)
19,CN(C)CC/C=C1\c2ccccc2COc2ccccc21,121% (inactive)
20,CCCCCC(O)c1cccc(OCc2ccc3ccccc3n2)c1 (stereo not given),98.9% (inactive)

row,Structure (SMILES),remaining activity
1,CC[C@H](NC(=O)c1c(C)c(-c2ccccc2)nc2ccccc12)c1ccccc1,114% (inactive)
2,NCCCCCCCCCCN,104% (inactive)
3,CCOC(=O)c1cnc2c(cnn2CC)c1NN=C(C)C,124% (inactive)
4,COc1cc(C(O)CO)ccc1OS(=O)(=O)O (stereo not given),99.3% (inactive)
5,CC[C@H](C)[C@H]1O[C@]2(CC[C@@H]1C)C[C@@H]1C[C@@H](C/C=C(\C)[C@@H](O[C@H]3C[C@H](OC)[C@@H](O[C@H]4C[C@H](OC)[C@@H](O)[C@H](C)O4)[C@H](C)O3)[C@@H](C)/C=C/C=C3\CO[C@@H]4[C@H](O)C(C)=C[C@@H](C(=O)O1)[C@]34O)O2,114% (inactive)
6,CCCC(=O)NCCc1c2n(c3ccc(OC)cc13)CCCc1ccccc1-2,116% (inactive)
7,N#C/C(=C\c1ccc(O)c(O)c1)C(=O)N1CCc2ccccc21,107% (inactive)
8,Cc1ccc([N+](=O)[O-])cc1S(=O)(=O)N(C)C,108% (inactive)
9,N=C(N)c1ccccc1,121% (inactive)
10,O=C1NC(=O)C(c2ccccc2[N+](=O)[O-])=C1Nc1ccc(O)c(Cl)c1,95% (inactive)
11,CNC1(C)C2CCC(C2)C1(C)C (stereo not given),96.4% (inactive)
12,CCCCOC(=O)NS(=O)(=O)c1sc(CC(C)C)cc1-c1ccc(Cn2c(CC)nc3c(C)cc(C)nc32)cc1,116% (inactive)
13,O=C1NC(=O)c2cc(Nc3ccccc3)c(Nc3ccccc3)cc21,113% (inactive)
14,Cc1nc2sccn2c(=O)c1CCN1CCC(=C(c2ccc(F)cc2)c2ccc(F)cc2)CC1,99.1% (inactive)
15,COc1ccccc1N1CCN(CCN(C(=O)c2ccc(I)cc2)c2ccccn2)CC1,122% (inactive)
16,CCCCCCCCc1ccc(-c2ccc(C(=O)O)cc2)cc1,124% (inactive)
17,COC(=O)c1c(-c2cc(OC)c(OC)c(OC)c2)c2ccnc(OCc3ncccn3)c2c(=O)n1Cc1ccnc(C)c1,101% (inactive)
18,CC(C)(C)c1ccc(S(=O)(=O)/C=C/C#N)cc1,119% (inactive)
19,COc1[nH]c2ccc(F)cc2c1C(=O)OCC1CCN(CCNS(C)(=O)=O)CC1,124% (inactive)
20,Nc1nc2[nH]c(=O)cnc2c(=O)[nH]1,89% (inactive)
